Measurements reported in PubChem BioAssay (NCI).
This is part of a sample that, as a whole, favours compounds with a hit. Of some 79,000 tested, about 15% had one in any assay. Activity calls are given as the source filed them. No stated cut-off is given here; in the data, active means growth inhibition above about 70%; inactive means the rest.

Experiment: NCI Yeast Anticancer Drug Screen. Data for the mec2-1 strain (AID 157)
Conditions: S. cerevisiae mec2-1 strain, at 5.0 µM (retest, dose inferred, filed as 0.5), stronger effect = higher value
How it was run: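 Mutant yeast (mec2-1) grown with compound; growth inhibition relative to vehicle control reported.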

With O=C(O)/C=C/C(=O)Nc1cccc2ccccc12 as the compound, how does the growth inhibition read?
The growth inhibition was 44% (inactive).

Which growth inhibition does the source give for CCCCCN=C(C)C(C)=NCCCCC here?
Its growth inhibition is 3% (inactive).

For Oc1ccc(N=Nc2ccccc2)c(O)c1.Oc1ccc(N=Nc2ccccc2)c(O)c1.[Cu], which growth inhibition is on record?
Its growth inhibition is 16% (inactive).

For NNc1c(Cl)cc(Cl)cc1Cl, which growth inhibition is on record?
The growth inhibition was -16% (inactive).

For C=C1C[C@H](O)[C@H]2C(C[Se]c3ccccc3)C(=O)O[C@@H]2[C@H]2[C@H](C)C(O)C[C@@H]12 (stereo not given in full), which growth inhibition is on record?
Its growth inhibition is 2% (inactive).

With O=C(CBr)Oc1ccc(-c2cccc(Br)c2)cc1 as the compound, how does the growth inhibition read?
The growth inhibition was 6% (inactive).

Which growth inhibition does the source give for CCCCC1=NCCc2c1cc1c([nH]c3ccccc31)c2C here?
Its growth inhibition is -19% (inactive).

Which growth inhibition does the source give for CCOC(=O)NC(=S)Nc1ccsc1 here?
Its growth inhibition is -4% (inactive).

For CCCCCCCCCCCCCCCCNC(C)c1ccccc1 (stereo not given), which growth inhibition is on record?
The growth inhibition was -1% (inactive).

Which growth inhibition does the source give for Cc1ccc(C2(O)CC(c3ccc([N+](=O)[O-])o3)=NN2C(=O)COc2ccc(Cl)cc2)cc1 (stereo not given) here?
The growth inhibition was 29% (inactive).

For CCOC(=O)/C(C#N)=C/c1ccccc1Br, which growth inhibition is on record?
The growth inhibition was -19% (inactive).

For CCCCCCCCCCCCCCCCNCCCCCCCC(=O)O, which growth inhibition is on record?
The growth inhibition was 4% (inactive).

For CC[N+]1(C)CCC(O)(c2ccc(Cl)c(Cl)c2)C(C(=O)c2ccc(Cl)c(Cl)c2)C1 (stereo not given), which growth inhibition is on record?
Its growth inhibition is 4% (inactive).

For CC(=O)Nc1nnc(-c2coc3ccccc3c2=O)s1, which growth inhibition is on record?
Its growth inhibition is 4% (inactive).

With CCC(C)(C)NCCCCCNc1cc(OC)cc2cccnc12 as the compound, how does the growth inhibition read?
The growth inhibition was -5% (inactive).

For CSC(=Nc1ccccc1)/N=C(\SCc1ccccc1)N(C)C, which growth inhibition is on record?
The growth inhibition was 26% (inactive).

Which growth inhibition does the source give for N=Cc1cc([N+](=O)[O-])ccc1O here?
The growth inhibition was -1% (inactive).

For CCCCCCCC(=O)/C=C/c1ccc(C)cc1, which growth inhibition is on record?
The growth inhibition was -54% (inactive).

Which growth inhibition does the source give for Cc1ccc(S(=O)(=O)N/N=C2/CC[C@H](C(C)(C)C)C[C@@H]2C)cc1 here?
Its growth inhibition is -15% (inactive).

For Nc1ccc2c(c1)CCc1ccccc1-2, which growth inhibition is on record?
The growth inhibition was -27% (inactive).

With CN(C)CCC(=O)[C@@]1(O)CC[C@H]2[C@@H]3CC=C4C[C@@H](O)CC[C@]4(C)[C@H]3CC[C@@]21C as the compound, how does the growth inhibition read?
The growth inhibition was 11% (inactive).

With CC(=O)OC1COC(N2C(=O)C(=O)c3cc(Br)ccc32)C(OC(C)=O)C1OC(C)=O (stereo not given) as the compound, how does the growth inhibition read?
The growth inhibition was 1% (inactive).

For Cc1ccc(N2CCN(c3c(N)cncc3Br)CC2)cc1, which growth inhibition is on record?
Its growth inhibition is 6% (inactive).

For O=C(O)c1ccccc1SC(Sc1ccccc1C(=O)O)c1cccc(Cl)c1, which growth inhibition is on record?
The growth inhibition was 7% (inactive).

Which growth inhibition does the source give for CC[N+](C)(CC)CCC(=O)/C=C/c1ccccc1 here?
Its growth inhibition is 11% (inactive).

Which growth inhibition does the source give for COc1ccc(C(C)c2cc3c(cc2OC/C(C)=N/NC(N)=O)OCO3)cc1 (stereo not given) here?
Its growth inhibition is 43% (inactive).

With CN=C(N)N/N=C(\C)c1ccc2c(c1)Cc1cc(Cl)ccc1-2 as the compound, how does the growth inhibition read?
The growth inhibition was 16% (inactive).

With CCCCCCCCN/N=C(/C)CCCCCO as the compound, how does the growth inhibition read?
Its growth inhibition is 4% (inactive).

Which growth inhibition does the source give for O=[N+]([O-])c1cccc2c(O)cccc12 here?
The growth inhibition was 0% (inactive).

For O=C1C(=O)c2ccccc2C(O)=C1Sc1ccccc1, which growth inhibition is on record?
Its growth inhibition is 20% (inactive).

Which growth inhibition does the source give for CC(=O)N(O)c1ccc2c(c1)Cc1cc(F)ccc1-2 here?
The growth inhibition was 34% (inactive).

Which growth inhibition does the source give for CC12CCC(=O)C=C1CCC1C2CCC2(C)C(c3cnc[nH]3)CCC12 (stereo not given) here?
The growth inhibition was 36% (inactive).

Which growth inhibition does the source give for O=C1OC(C2OC(=O)C(=O)C2C(=O)c2ccc(Cl)c(Cl)c2)C(C(=O)c2ccc(Cl)c(Cl)c2)C1=O (stereo not given) here?
Its growth inhibition is 10% (inactive).

With CC/C(C)=C1\CCC(CN2CCOCC2)C1=O (stereo not given) as the compound, how does the growth inhibition read?
Its growth inhibition is 20% (inactive).

With COc1ccc(C2CC(=O)CC(=O)C2)cc1 as the compound, how does the growth inhibition read?
The growth inhibition was 5% (inactive).

Which growth inhibition does the source give for Cc1ccc(O)c(C(c2ccc([N+](=O)[O-])cc2)c2cc(C)ccc2O)c1 here?
Its growth inhibition is 90% (active).

Which growth inhibition does the source give for O=C1OS(=O)(=O)c2cc3c(cc21)C1C(C2C3C3(Cl)C(Cl)=C(Cl)C2(Cl)C3(Cl)Cl)C2(Cl)C(Cl)=C(Cl)C1(Cl)C2(Cl)Cl (stereo not given) here?
The growth inhibition was 48% (inactive).

For CCOC(=O)C1SC(=S)N(C)C1=O (stereo not given), which growth inhibition is on record?
Its growth inhibition is -2% (inactive).

Which growth inhibition does the source give for O=C(c1ccc(Cl)c([N+](=O)[O-])c1)c1ccc(Cl)c([N+](=O)[O-])c1 here?
Its growth inhibition is 12% (inactive).

Which growth inhibition does the source give for Cc1cc[c]([Sn]([Cl])([O][Sn]([Cl])([c]2ccc(C)cc2)[c]2ccc(C)cc2)[c]2ccc(C)cc2)cc1 here?
Its growth inhibition is 15% (inactive).
